The record followed here is PubChem BioAssay (Tox21).

The nature of assay [1]: qHTS assay to identify aromatase inhibitors - cell viability counter screen (AID 743084).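 Further: cells stimulated with testosterone during compound exposure; nearly all actives have a fitted effect of over 55% in size.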 Background: Quantitative high-throughput screening tests each substance at several concentrations.
In assay [2] the target is Aryl hydrocarbon receptor (Homo sapiens) (UniProt P35869). Kind of assay: qHTS assay to identify small molecule that activate the aryl hydrocarbon receptor (AhR) signaling pathway (AID 743085). Further: nearly all actives have a fitted effect of over 15% in size. Further: potency means the concentration at half of the fitted maximal effect.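 On activation: HG2L7.5c1 human HepG2 liver cells with stably integrated DRE-driven firefly reporter; series mostly up to about 70 µM.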 The method, boiled down: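 AhR agonist activity is inferred from enhanced light output of a DRE-controlled firefly luciferase reporter in HepG2 cells, measured with ONE-Glo following 24 h treatment at 37C.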

The nature of assay [3]: qHTS assay to identify small molecule that activate the aryl hydrocarbon receptor (AhR) signaling pathway - cell viability counter screen (AID 743086).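 Further: HepG2 liver cells carrying the AhR DRE luciferase reporter; series mostly up to about 70 µM; nearly all actives have a fitted effect of over 45% in size.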 The method, boiled down:
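Cytotoxicity counter screen: CellTiter-Fluor signal (30 min, 37 C) in 4000 HepG2 cells/well carrying the DRE-luciferase reporter, following 24 h compound exposure at 37 C.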

Assay [4] has as its target Peroxisome proliferator-activated receptor gamma (Homo sapiens) (UniProt P37231). Kind of assay: qHTS assay to identify small molecule agonists of the peroxisome proliferator-activated receptor gamma (PPARg) signaling pathway (AID 743094; active means well fitted activation curve with a large enough effect in the signal ratio in the repeat runs, not every such curve was filed as active; the % refers to the signal ratio). In outline: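 Agonism was assessed in a beta-lactamase reporter system, HEK293H cells with a stably integrated UAS-bla construct under PPARg control; the 17 h treatment at 37C preceded a 1 h room-temperature FRET substrate read.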

For assay [5] the target is unchanged. The experiment in a line: qHTS assay to identify small molecule antagonists of the peroxisome proliferator-activated receptor gamma (PPARg) signaling pathway (AID 743191; calls by dose curve; further: series mostly up to about 63 µM; nearly all actives have a fitted effect of over 30% in size). In outline:
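Beta-lactamase reporter under UAS control in HEK293H PPARg-bla cells; compound treatment 17 h at 37C. Read-out: fluorescence intensity after 1 h room-temperature incubation with LiveBLAzer B/G FRET substrate.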

Assay [6] is described as follows: qHTS assay to identify small molecule antagonists of the peroxisome proliferator-activated receptor gamma (PPARg) signaling pathway - cell viability counter screen (AID 743194). Further: nearly all actives have a fitted effect of over 55% in size. The method, boiled down:
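Viability was measured as CellTiter-Glo luminescence in GeneBLAzer PPARg UAS-bla HEK293H cells. These cells had been exposed 17 h at 37 C to compounds together with rosiglitazone at 50 nM final, with the beta-lactamase readout taken in the same wells.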

A short description of assay [7]: qHTS assay for small molecule agonists of the antioxidant response element (ARE) signaling pathway (AID 743202; active means well fitted activation curve with a large enough effect in the signal ratio in the repeat runs, not every such curve was filed as active; the % refers to the signal ratio). The method, boiled down: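 Beta-lactamase reporter activity, read as fluorescence intensity, reflects ARE/Nrf2 pathway induction in HepG2 cells after 16 h compound exposure at 37 C; substrate loading was 2 h at room temperature.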
Assay [8] in a line: qHTS assay for small molecule agonists of the antioxidant response element (ARE) signaling pathway - cell viability counter screen (AID 743203; calls by dose curve; further: nearly all actives have a fitted effect of over 55% in size). The method, boiled down:
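ATP content via CellTiter-Glo luminescence served as the viability measure. Cells: ARE-bla HepG2, 2,000 per well. Exposure: 16 hrs, 37C/5% CO2.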

The nature of assay [9]: qHTS assay for small molecule activators of the heat shock response signaling pathway - cell viability counter screen (AID 743209). Further: nearly all actives have a fitted effect of over 50% in size. The method, boiled down: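 Compounds dissolved in DMSO were added to overnight-plated HSE-bla HeLa cells and left 5 h at 37 C. Cell viability was quantified by luminescence using CellTiter-Glo.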
Assay [10] in a line: qHTS assay for small molecule activators of the heat shock response signaling pathway (AID 743210; active means well fitted activation curve with a large enough effect in the signal ratio in the repeat runs, with a control signal flat, not every such curve was filed as active; the % refers to the signal ratio;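 further: HeLa cells with beta-lactamase reporter driven by heat shock elements; series mostly up to about 63 µM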). The method, boiled down:
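Fluorescence from a cleaved B/G FRET substrate (2.5 h, room temp) reports HSE-driven beta-lactamase in HeLa cells treated 5 h at 37 C with DMSO-dissolved compounds.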

Values joined by “and” are separate entries in the source; they are usually repeats but may differ in a detail not shown here. Equal entries are not always repeated. Inconclusive results are not listed. Active and inactive are the calls of the source. Unless noted, the call rests on the fitted dose curve; in most records, active means well fitted curve in the direction sought with a large enough effect in the repeat runs; inconclusive means weak or mixed curves; inactive means no such curve, though single readings can be large; an effect the other way counts as inactive or inconclusive.

Sequence of Peroxisome proliferator-activated receptor gamma (Homo sapiens) (P37231 whole entry, looked up): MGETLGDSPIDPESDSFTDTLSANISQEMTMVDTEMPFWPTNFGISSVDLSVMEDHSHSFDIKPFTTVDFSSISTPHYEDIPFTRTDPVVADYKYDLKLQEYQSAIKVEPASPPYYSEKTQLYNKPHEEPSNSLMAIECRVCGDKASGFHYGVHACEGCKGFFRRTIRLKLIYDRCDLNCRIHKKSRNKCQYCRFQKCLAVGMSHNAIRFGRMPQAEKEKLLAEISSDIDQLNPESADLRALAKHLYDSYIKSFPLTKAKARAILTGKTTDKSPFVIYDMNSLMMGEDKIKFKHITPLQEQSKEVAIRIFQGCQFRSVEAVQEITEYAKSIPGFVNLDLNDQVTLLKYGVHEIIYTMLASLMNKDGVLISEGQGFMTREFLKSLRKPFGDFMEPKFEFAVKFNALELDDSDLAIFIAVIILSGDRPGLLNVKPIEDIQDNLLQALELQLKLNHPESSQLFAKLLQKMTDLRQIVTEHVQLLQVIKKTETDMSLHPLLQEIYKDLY
Sequence of Aryl hydrocarbon receptor (Homo sapiens) (P35869 whole entry, looked up): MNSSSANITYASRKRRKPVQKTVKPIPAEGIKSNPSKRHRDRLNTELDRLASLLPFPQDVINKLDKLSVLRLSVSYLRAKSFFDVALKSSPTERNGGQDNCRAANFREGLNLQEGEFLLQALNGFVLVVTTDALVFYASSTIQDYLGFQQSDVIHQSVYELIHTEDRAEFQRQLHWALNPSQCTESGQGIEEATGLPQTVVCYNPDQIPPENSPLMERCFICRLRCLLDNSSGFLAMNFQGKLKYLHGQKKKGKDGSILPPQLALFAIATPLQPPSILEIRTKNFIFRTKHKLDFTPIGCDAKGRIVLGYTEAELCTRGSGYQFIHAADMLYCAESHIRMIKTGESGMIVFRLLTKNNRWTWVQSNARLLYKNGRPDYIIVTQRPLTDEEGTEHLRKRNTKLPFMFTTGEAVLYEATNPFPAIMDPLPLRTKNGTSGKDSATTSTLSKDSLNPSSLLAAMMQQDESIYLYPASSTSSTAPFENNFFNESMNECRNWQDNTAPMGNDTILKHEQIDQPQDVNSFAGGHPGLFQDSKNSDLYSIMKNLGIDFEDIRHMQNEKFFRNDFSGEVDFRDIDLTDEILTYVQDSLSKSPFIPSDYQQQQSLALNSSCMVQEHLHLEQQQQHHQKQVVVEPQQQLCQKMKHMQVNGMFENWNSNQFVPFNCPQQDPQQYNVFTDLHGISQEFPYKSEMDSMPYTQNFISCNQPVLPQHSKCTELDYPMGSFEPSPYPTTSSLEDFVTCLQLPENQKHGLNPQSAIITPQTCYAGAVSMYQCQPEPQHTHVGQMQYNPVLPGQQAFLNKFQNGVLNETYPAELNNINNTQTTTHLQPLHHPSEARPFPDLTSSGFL

For `BrCCBr`, the molecule was called inactive in assay [1], in assay [3], in [4], in [6], in assay [8] and in assay [9]. The Potency entry in [2], in assay [5] and in assay [7] was “inactive” throughout.
For `CCOP(OCC)OCC`, the molecule was called inactive in assay [1], in assay [3], in assay [4], in [6], in [8] and in [9]. For the same molecule, the outcome in [10] was inactive. The Potency entry in [2], in assay [5] and in assay [7] was “inactive” in each case.
As for `OC(O)C(Cl)(Cl)Cl`, the outcome in [1], in [3], in assay [4], in assay [6], in assay [8] and in [9] was inactive. For the same molecule, the Potency result in assay [2], in [5] and in [7] was “inactive” in each case.
As for `NCCc1ccc(O)cc1`, the call in assay [1], in [3], in [4], in [6], in assay [8] and in [9] was inactive. The Potency entry in assay [2], in [5] and in [7] was “inactive” in each case.
As for `CN(C)N=O`, the call in assay [1], in [3], in assay [4], in [6], in assay [8] and in assay [9] was inactive. Besides, in [10], the call was inactive. For the same molecule, the Potency result in assay [2], in assay [5] and in assay [7] was “inactive” in each case.
For `ClCCBr`, the call in assay [1], in assay [3], in assay [4], in assay [6], in assay [8] and in assay [9] was inactive. For the same molecule, the Potency entry in assay [2], in [5] and in [7] was “inactive” throughout.
Consider `CC(C)NC(=O)N1CC(=O)N(c2cc(Cl)cc(Cl)c2)C1=O`, for which the outcome in assay [1], in assay [3], in [4], in [6], in assay [8] and in assay [9] was inactive. Further, the Potency in assay [2] is 4.86 µM (active) and 15.4 µM (active). In addition, the Potency entry in [5] and in assay [7] was “inactive” each time.
Regarding `CN=C=S`, the outcome in [1], in assay [3], in assay [4], in assay [6], in [8] and in assay [9] was inactive. Moreover, the molecule was called inactive in [10]. Moreover, the Potency entry in assay [2], in [5] and in assay [7] was “inactive” each time.
`CCNc1nc(NC(C)C)nc(SC)n1`: the result in assay [1], in [3], in assay [4], in assay [6], in [8] and in [9] was inactive. Further, the molecule was called inactive in assay [10]. Besides, the Potency entry in [2], in assay [5] and in assay [7] was “inactive” each time.
`O=c1ccc(=O)[nH][nH]1`: the call in assay [1], in assay [3], in assay [4], in assay [6], in [8] and in assay [9] was inactive. The call in [10] was inactive. The Potency result in [2], in [5] and in assay [7] was “inactive” throughout.
With `[O-][Cl+2]([O-])O`, the molecule was classed as inactive in assay [1], in assay [3], in [4], in [6], in assay [8] and in [9]. The call in assay [10] was inactive. Besides, the Potency entry in [2], in assay [5] and in assay [7] was “inactive” throughout.
With `Clc1ccc(Cl)cc1`, the call in assay [1], in assay [3], in [4], in assay [6], in assay [8] and in assay [9] was inactive. The result in [10] was inactive. Also, the Potency result in assay [2], in assay [5] and in [7] was “inactive” throughout.
For the molecule `CCN(CC)CCO`, the call in assay [1], in assay [3], in [4], in assay [6], in assay [8] and in assay [9] was inactive. Further, the result in assay [10] was inactive. Also, the Potency entry in assay [2], in [5] and in assay [7] was “inactive” each time.
Regarding `Cc1ccc([N+](=O)[O-])cc1C`, the molecule was called inactive in assay [1], in [3], in [4], in assay [6], in [8] and in assay [9]. Moreover, in assay [10], the molecule was called inactive. The Potency entry in [2], in assay [5] and in assay [7] was “inactive” in each case.
Turning to `C1CN2CCN1CC2`, the outcome in assay [1], in [3], in assay [4], in assay [6], in assay [8] and in [9] was inactive. The molecule was called inactive in assay [10]. Moreover, the Potency entry in [2], in [5] and in [7] was “inactive” throughout.
For the molecule `CCCCN(CC)C(=O)SCCC`, the molecule was called inactive in assay [1], in assay [3], in assay [4], in assay [6], in assay [8] and in assay [9]. Besides, the molecule was called inactive in assay [10]. Moreover, the Potency result in assay [2], in assay [5] and in [7] was “inactive” throughout.
Take `Nc1ccc(Oc2ccc(N)cc2)cc1`: the result in assay [1], in assay [3], in [4], in [6], in [8] and in assay [9] was inactive. Moreover, the call in assay [10] was inactive. In addition, in assay [2], the Potency was 11 µM (active). The Potency result in assay [5] and in [7] was “inactive” each time.
Consider `c1cc2c3c(cccc3c1)CC2`, for which the molecule was classed as inactive in assay [1], in assay [3], in [4], in assay [6], in assay [8] and in assay [9]. Besides, the call in assay [10] was inactive. The Potency entry in assay [2], in assay [5] and in assay [7] was “inactive” throughout.
In the case of `CC1C=[C-]C=C1.[C-]#[O+].[C-]#[O+].[C-]#[O+].[Mn]`, the molecule was called inactive in [1], in [3], in assay [4], in [6], in assay [8] and in [9]. The molecule was called inactive in assay [10]. Moreover, the Potency entry in [2], in [5] and in assay [7] was “inactive” throughout.
Turning to `CC(C)(C)OOC(=O)c1ccccc1`, the call in assay [1], in assay [3], in assay [4], in assay [6], in assay [8] and in assay [9] was inactive. For the same molecule, the molecule was called inactive in assay [10]. Besides, the Potency result in assay [2], in assay [5] and in assay [7] was “inactive” each time.
As to `CC(Oc1ccc(Cl)cc1Cl)C(=O)O` (stereo not given), the molecule was classed as inactive in assay [1], in assay [3], in assay [4], in [6], in assay [8] and in assay [9]. The call in [10] was inactive. The Potency result in assay [2], in assay [5] and in assay [7] was “inactive” in each case.
For the molecule `CCCN(CCC)N=O`, the outcome in assay [1], in assay [3], in assay [4], in assay [6], in assay [8] and in assay [9] was inactive. In addition, the outcome in assay [10] was inactive. Moreover, the Potency result in assay [2], in assay [5] and in assay [7] was “inactive” each time.
`CC(Br)C(=O)O` (stereo not given): the molecule was called inactive in assay [1], in assay [3], in [4], in assay [6], in assay [8] and in assay [9]. For the same molecule, the molecule was classed as inactive in assay [10]. For the same molecule, the Potency result in assay [2], in assay [5] and in assay [7] was “inactive” throughout.
On to `Cc1cc(-c2cc(C)c(N)c(C)c2)cc(C)c1N`, for which the outcome in assay [1], in [3], in assay [4], in assay [6], in assay [8] and in [9] was inactive. The result in assay [10] was inactive. The Potency in assay [2] was 1.54 µM (active) and 756 nM (active). Besides, the Potency result in [5] and in assay [7] was “inactive” each time.
In the case of `O=C1CCCN1`, the outcome in assay [1], in assay [3], in assay [4], in assay [6], in assay [8] and in assay [9] was inactive. In assay [10], the call was inactive. The Potency entry in [2], in assay [5] and in [7] was “inactive” in each case.
